# DAX1 inh-1 = DAX1 (NR0B1) inhibitors on StAR promoter, primary screen, cell-based, luminescence, SF-1 (NR5A1), full-length DAX-1; HEK293T StAR-luciferase reporter, SF-1/DAX-1 repression relief; inhibition, % at 6.8 µM; 370,000 tested, 1.1% active; AID 652010, 2013;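 active = inhibition above the mean over all tested compounds plus 3 SD, cut at about 3.6% in these data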;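 note: 0% = DAX-1 cells with DMSO and 100% = cells lacking DAX-1 with DMSO; higher inhibition means more luminescence from relief of DAX-1 repression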
# SMARCA2 act = SMARCA2 (BRM) function activators, primary screen, cell-based, luminescence, high throughput; MG213 cells, MMTV-luciferase reporter, dexamethasone, overnight; AID 652017, 2013; 370,000 tested, 1% active; activation, % at 9.1 µM; in the data active = activation above about 7.8%;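 note: 0% = vehicle wells and 100% = reference activator wells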
# ssDAF12 agonist = S. stercoralis DAF-12 nuclear receptor activators, primary screen, cell-based, luminescence, HEK293, GRIP1 co-expression, lit1-tk-luc. HEK293 ssDAF-12/GRIP1 lit1-tk-luc reporter; % of 3 µM dafachronic acid response. activation, % at 6.8 µM. 370,000 tested, 1% active. AID 652126, 2013;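 active = activation above the mean over all tested compounds plus 3 SD, cut at about 0.9% in these data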;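 note: 0% = DMSO-only wells and 100% = 3 µM delta7-dafachronic acid wells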
# hgDAF12 agonist = H. glycines DAF-12 receptor agonists, primary screen, cell-based, luminescence, HEK293, GAL4 fusion, UAS-luciferase; AID 687014, 2013; activation, % at 6.8 µM; 370,000 tested, 1.8% active; Nuclear hormone receptor DAF-12 (Heterodera glycines), GAL4 fusion; HEK293 GAL4-hgDAF12 UAS-luciferase reporter, agonist luminescence; normalized to butyrate control;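 active = activation above a cutoff set at the mean of all screened compounds plus 3 SD, cut at about 10% in these data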;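 note: 0% = DMSO wells and 100% = sodium butyrate wells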
# DAX1 inh-2 = DAX1 (NR0B1) inhibitors, primary screen, cell-based, HEK293, Gal4-DAX1, luciferase luminescence; Nuclear receptor subfamily 0 group B member 1 (Homo sapiens), P51843; HEK293 Gal4-DAX1 luciferase reporter; 340,000 tested, 0.99% active; inhibition, % at 6.75 µM;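 active = inhibition above the mean over all tested compounds plus 3 SD, cut at about 4.2% in these data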;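 note: 0% = DAX1-transfected cells with DMSO and 100% = empty-vector control cells with DMSO; inhibition shows as a rise in luminescence from relieved DAX1 repression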
# Target sequence (P51843 207-470 limits assumed): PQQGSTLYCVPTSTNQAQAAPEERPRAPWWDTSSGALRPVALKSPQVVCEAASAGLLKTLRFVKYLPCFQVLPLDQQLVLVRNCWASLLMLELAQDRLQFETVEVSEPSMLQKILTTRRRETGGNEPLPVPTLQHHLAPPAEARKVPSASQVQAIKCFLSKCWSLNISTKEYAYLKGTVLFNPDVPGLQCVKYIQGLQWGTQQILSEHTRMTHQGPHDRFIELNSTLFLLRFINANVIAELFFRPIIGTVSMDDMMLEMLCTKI
# hcDAF-12 act = H. contortus DAF-12 nuclear receptor activators, primary screen, cell-based, luminescence, HEK293, lit1-tk-luc reporter | activation, % at 6.8 µM | AID 652067, 2013 | HEK293 hcDAF-12 lit1-tk-luc reporter; 0% DMSO, 100% Δ7-dafachronic acid | 370,000 tested, 1.4% active;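 active = activation above the mean of all tested compounds plus 3 SD, cut at about 5.5% in these data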;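 note: 100% = response to 3 µM Δ7-dafachronic acid high control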
# * marks the source's active call; other numbers are inactive results; . = not tested or not shown. Only some compounds are listed: those with a hit (about 4.8% of all), similar ones and a draw of the others.
SMILES,DAX1 inh-1,SMARCA2 act,ssDAF12 agonist,hgDAF12 agonist,DAX1 inh-2,hcDAF-12 act
O=C(COC(=O)c1cc(S(=O)(=O)N2CCCC2)ccc1O)Nc1ccc(SC(F)F)cc1,-3.1,-4.0,-1.3,0.4,-0.1,0.0
COc1ccc(-n2c(CN3CCN(Cc4ccccc4)CC3)nc3ccc([N+](=O)[O-])cc3c2=O)c(OC)c1,0.2,4.1,-1.4,1.4,-0.3,4.4
Clc1cc2nc(-c3cccnc3Cl)[nH]c2cc1Cl,3.8*,1.1,1.1*,10.9*,4.3*,6.2*
Nc1ccc(C(=O)OCc2nc3ccccc3s2)cc1,0.5,7.2,-0.5,3.2,-0.5,0.5
COC(=O)c1ccc(N2CCCCC2)c(N)c1,3.7*,1.2,-1.4,6.0,1.1,1.5
CCN(CC)C(=O)c1cc2c(=O)n3ccccc3nc2s1,2.2,3.1,-0.3,10.3,0.4,6.5*
Cc1sc2nc(-c3cccnc3)nc(Cl)c2c1-c1ccccc1,0.2,0.2,-0.9,3.3,4.3*,-3.9
C(=N\Nc1nccc(-c2cccnc2)n1)/c1ccccc1,1.0,2.4,-1.0,7.4,.,2.1
Cn1c(SCC(=O)NNC(=O)c2ccccc2O)nnc1-c1ccccc1,0.7,3.6,0.0,1.3,0.4,6.1*
CCOC(=O)C1=C(C)Nc2ncnn2C1c1c[nH]c2ccccc12 (stereo not given),1.2,-0.3,0.6,2.6,0.1,4.2
Oc1ccc2ccccc2c1C=NNc1ccccn1,-4.2,1.4,2.0*,2.1,0.5,6.0*
CNc1ccc(-c2cccc(CO)c2)cn1,1.3,1.8,-0.7,10.7*,.,3.0
O=C(Nc1ccc(NC(=O)c2ccc([N+](=O)[O-])o2)cc1Cl)c1ccco1,-0.9,2.5,-0.7,-0.1,-0.8,-0.3
Nc1nnc(SCc2cn3cc(Cl)ccc3n2)s1,0.8,7.6,-0.5,12.1*,0.5,2.2
COCC(C)NC(=S)Nc1ccccc1[N+](=O)[O-] (stereo not given),0.1,-2.2,2.4*,-1.8,0.7,3.8
CCCOc1ccc(C(=O)CCNc2cccc(Cl)c2)cc1,0.3,-1.6,1.4*,4.7,0.8,-1.1
Cc1ccc(C)c(NC(=O)CCC(=O)NNC(=O)c2cccc([N+](=O)[O-])c2)c1,-1.0,-2.6,-0.7,-0.5,-0.3,1.7
CC(=Nc1ccccc1O)c1sc2ccccc2c1O,-0.2,0.7,0.0,12.7*,2.3,4.5
O=C(CN1C2CCCC1CC(NC(=O)c1ccccc1)C2)NC1CC1 (stereo not given),-0.4,-0.7,-1.5,-2.6,2.9,-1.5
Cc1cc(C)cc(-n2c(C)cc(/C=N/NC(=O)c3ccncc3)c2C)c1,0.7,-4.1,-1.3,0.5,0.6,-1.3
CSc1nsc(/C=C/Nc2ccc(C)cc2)c1C#N,-0.5,0.8,2.4*,1.4,-0.2,6.5*
Cc1sc2ncnc(SCC(=O)NNC(=O)c3ccco3)c2c1C,-0.2,-1.7,-1.4,-1.0,-0.5,-2.5
CC(=O)N1CCN(c2ccc(NC(=O)c3ccccc3)cc2)CC1,0.5,-0.1,-0.6,8.3,5.8*,1.5
Cc1cc(C)cc(C(=O)Nc2nc3ccccc3[nH]2)c1,0.5,3.1,-0.7,7.0,0.6,1.2
COc1ccc(Cc2c(C)nc(N)nc2Cl)cc1,-0.3,0.5,1.7*,-1.4,0.2,-1.0
SMILES,DAX1 inh-1,SMARCA2 act,ssDAF12 agonist,hgDAF12 agonist,DAX1 inh-2,hcDAF-12 act
Cc1ccc(-c2nc3ccccc3o2)cc1NC(=O)c1ccc2c(c1)OCO2,3.6*,2.5,2.0*,11.4*,2.1,3.8
O=C1C2C3c4ccccc4C(c4ccccc43)[C@@H]2C(=O)N1c1nc(-c2ccccc2)cs1 (stereo not given in full),-0.5,0.5,-1.0,3.9,5.0*,-2.0
Brc1ccc(-c2cn3c(n2)SCC3)cc1,1.3,-2.1,-0.7,10.8*,0.4,2.2
Cc1ccn2c(=O)nc(SCC(=O)c3ccccc3)nc2c1,3.1,1.2,0.2,7.6,1.3,2.6
O=c1cc(-c2ccccc2)[nH]c2[nH]n(-c3ccccc3)c(=O)c12,-0.4,-2.7,-1.5,-3.4,-1.2,-0.5
COc1ccc(N=Nc2nc3cc(Br)c(Br)cc3n2C)c(OC)c1,0.1,-0.9,1.6*,0.2,-0.6,0.9
Cc1nc(NC(=O)c2ccccc2)nc2cc3c(cc12)OCO3,2.2,2.9,0.5,11.8*,1.3,1.9
CC1(C)CC2(CC(C)(C)N1)OC(=O)N1CCc3ccccc3C12C (stereo not given),-0.9,-0.7,0.1,1.6,4.2*,0.8
CCOC(=O)C1CCCN(CC(=O)Nc2cc(C)cc(C)c2)C1 (stereo not given),1.2,-0.7,-1.0,0.6,0.4,-0.2
COCCCn1c(=O)c2sccc2n(Cc2ccc(C)cc2)c1=O,0.0,-2.7,1.0*,-1.8,0.5,-0.8
CC(c1ccccn1)C(C)(O)C(C)c1ccccn1 (stereo not given),0.2,1.7,-1.3,1.4,-0.4,-0.1
Cc1ccc([N+](=O)[O-])cc1NC(=O)CN1CCCCC1,-0.7,-0.6,-0.9,1.9,-0.2,0.2
COc1cc(/C=C(/C#N)C(=O)Nc2ccccc2)ccc1OCc1ccc(C(=O)O)cc1,-0.3,1.8,-0.6,-0.3,-0.9,1.1
Cc1ccc(NC(=O)CSc2nnc(-c3cccnc3)o2)c(C)c1,0.8,-1.2,-0.6,-1.2,4.4*,-0.2
N/C(=N\OC(=O)/C=C/c1ccccc1)c1ccncc1,1.0,7.3,-0.6,7.0,3.0,1.4
Cn1c(NC(=O)C[n+]2cc(-c3ccc(Cl)cc3)n3c2CCC3)cc(=O)n(C)c1=O,-0.3,0.5,-0.8,-0.7,-0.2,0.7
O=C(NC(=S)NC1CCCCCCCCCCC1)c1cccnc1,0.6,4.2,-1.1,-1.6,1.0,1.9
Cc1[nH]c2ccccc2c1/C=N/NC(=O)c1ccccc1,0.0,-2.0,-0.7,6.1,4.5*,0.5
O=[N+]([O-])c1cc2c(c(CSc3ncccn3)c1)OCOC2,0.4,5.2,0.8,4.2,6.9*,0.8
CC(=O)Nc1cccc(-c2ccnc3c2CC(C(=O)Nc2ccccc2)O3)c1 (stereo not given),-1.5,-2.0,-1.4,-2.9,.,-2.8
CCCOc1ccc(-c2nnc(-c3cccs3)o2)cc1,2.1,6.2,0.1,10.5*,2.0,4.4
O=C(NC(=S)NC1CCCC1)c1ccccc1,3.9*,2.4,0.4,12.8*,0.6,4.2
O=C(N/N=C\c1ccc(COc2ccc([N+](=O)[O-])cc2)o1)c1ccc(Cl)cc1,0.4,-2.5,-0.8,3.1,-0.3,0.4
c1ccc(-c2ccccn2)nc1,1.7,-4.9,-0.9,4.3,-1.4,-1.3
